Hits are enriched below; roughly 1.8% of the tested compounds scored in any of these assays.
PfHsp40 yeast: restores yeast growth despite PfHsp40 toxicity. S. cerevisiae expressing PfHsp40, growth rescue, ATP luminescence. growth rescue, % at 12.5 µM. 340,000 compounds, 0.68% hits. AID 504582; in the data active means growth rescue above about 28%, passing the limit was not always enough;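 further: yeast W303a lacking pdr1 and pdr3 grown in galactose medium; growth measured after three days at 30 °C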
PrPC surface inh: reduces human prion protein on the cell surface | P04156 | cell surface PrPC, TR-FRET read-out | inhibition, % at 13.8 µM | 370,000 compounds, 0.43% hits; in the data active means inhibition above about 24%; further: 0% = median of the test wells and 100% = reference compound wells
VHR inh abs: DUSP3 (human) phosphatase inhibition. P51452. recombinant VHR phosphatase, pNPP absorbance. inhibition, % at 13.3 µM. 290,000 compounds, 0.52% hits; in the data active means inhibition above about 50%
Sa RN4220 lethal: S. aureus RN4220 growth inhibition; OD600, 16 h; inhibition, % (test concentration not listed); 330,000 compounds, 0.33% hits; in the data active means inhibition above about 85%;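 further: plate controls were untreated cells for no effect and reference antibiotic for full effect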
Sa ugtP lethal: growth inhibition of S. aureus ugtP deletion strain; AID 1259309; growth inhibition, % (test concentration not listed); 330,000 compounds, 0.54% hits; S. aureus RN4220 ugtP deletion, OD600 growth, 16 h; in the data active means growth inhibition above about 68%;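 further: plate controls were untreated wells for no effect and antibiotic for full effect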
PrPC TRFRET cf: cell surface PrPC inhibition, TR-FRET confirmation; shares compounds with PrPC surface inh; 1,500 compounds, 65% hits; inhibition, % at 13.8 µM; cell surface PrPC level; in the data active means inhibition above about 25%
LD9 cytotox: LD9 cell cytotoxicity, PrPc inhibitor counter-screen; shares compounds with PrPC surface inh; LD9 cells cytotoxicity, luminescence viability; inhibition, % at 13.8 µM; 1,500 compounds, 29% hits; in the data active means inhibition above about 9.5%
Numbers without * were called inactive; nt = no result shown.

SMILES	PfHsp40 yeast	PrPC surface inh	VHR inh abs	Sa RN4220 lethal	Sa ugtP lethal	PrPC TRFRET cf	LD9 cytotox
COC(=O)C=Cc1cnc[nH]1	nt	nt	nt	0.3	-2.8	nt	nt
CC(Sc1ncnc2ccccc12)C(=O)Nc1ccc2c(c1)OCO2 (stereo not given)	42.3*	29.3*	37.9	-0.5	1.4	36.7*	0.6
CCc1cc2c(=O)c(-c3cscn3)coc2c(CN(C)C)c1O	1.3	5.6	13.4	6.7	2.0	nt	nt
Clc1cccc(CNc2ccn3nc(-c4ccc(OCc5ccccc5)cc4)cc3n2)c1	nt	37.1*	nt	nt	nt	31.6*	-7.5
CCc1ccc(OCC(=O)NN=C(C)c2ccc3c(c2)OCCO3)cc1	nt	nt	nt	2.8	5.7	nt	nt
Cc1nc2c(-c3ccccc3)c(C)[nH]n2c(=O)c1Cc1ccccc1	-1.7	12.3	-1.5	2.5	-7.1	nt	nt
O=C(Nc1ccc(OC(F)(F)F)cc1)Nc1cccc([N+](=O)[O-])c1	0.2	25.6*	-17.7	100.0*	99.7*	42.9*	41.5*
COc1ccc(Cl)cc1C(=O)NNC(=S)NC(=O)c1cc(-c2ccccc2)nc2ccccc12	0.8	-1.9	-4.3	93.4*	97.3*	nt	nt
COCCNC(=O)CSc1cc(-c2ccccc2)c2ccc(OC)cc2n1	-0.2	32.5*	21.7	-8.3	-7.9	37.0*	-5.8
COC(=O)c1sccc1NC(=O)C1CC=CCC1C(=O)O (stereo not given)	0.1	96.6*	-18.0	8.5	0.4	91.6*	-0.7
Nc1ccc2cc3[nH]c4cc(N)ccc4c3nc2c1	0.8	27.2*	nt	nt	nt	10.5	31.4*
Cc1[nH]n(-c2ccccc2)c(=O)c1/C=N/NC(=O)c1cccc(F)c1	1.7	52.0*	3.0	nt	nt	53.8*	23.3*
COc1cc(/C=C\C(=O)NCc2ccc3c(c2)cc(C)n3C)cc(OC)c1OC	-0.3	68.0*	-3.6	nt	nt	7.8	-5.9
C[n+]1c2n(c3ccccc31)N=C(c1ccccc1)CS2	0.2	-8.4	15.4	1.4	-1.8	nt	nt
CC1CCC2(CC1)C(Nc1cccc(Cl)c1)=NC(=S)N2CC#N (stereo not given)	0.2	36.5*	-3.3	-1.0	-8.8	38.9*	-6.8
CCOC(=O)N1CCC(NC(=O)c2ccc3nc4ccccc4c(=O)n3c2)CC1	nt	nt	37.6	1.8	3.9	nt	nt
CN(C)c1ccc(-c2c(-c3ccc4c(c3)OCO4)noc2-c2ccsc2)cn1	2.9	nt	16.6	-6.1	21.6	nt	nt
OC[C@@H]1CN(Cc2ccc(Cl)cc2)C[C@H](n2cnc3c(Nc4ccccc4)ncnc32)O1	nt	41.2*	nt	nt	nt	19.6	-2.3
Cc1cc(NC(=O)CSc2nc(-c3ccccc3)c(C#N)c(=O)[nH]2)no1	-0.8	41.2*	35.7	1.3	0.6	55.9*	-5.1
Cc1nc2ccccc2c(=O)n1NC(=O)C=Cc1ccccc1Cl	nt	nt	nt	-1.2	-18.4	nt	nt
Cc1ccc(N(C(=O)c2snc(C(N)=O)c2N)C(C(=O)NCCC(C)C)c2ccco2)cc1 (stereo not given)	1.9	26.8*	24.9	-2.2	-5.5	33.7*	2.0
COc1ccc(C2CC(c3ccccc3)=NN2C(=O)CCC(=O)O)cc1 (stereo not given)	-0.3	-0.3	20.7	nt	nt	nt	nt
O=c1c2cn[nH]c2[nH]c(=S)n1-c1cccc2ccccc12	-1.2	40.0*	-5.6	0.5	3.2	45.9*	-6.1
Cc1csc(NC(=O)CSc2nsc(SCC(=O)Nc3nc(C)cs3)c2C#N)n1	0.8	-6.7	14.3	28.2	-16.0	nt	nt
COc1cc(OC)cc(C(=O)NCc2ccc3c(c2)cc(C)n3C)c1	1.2	56.3*	17.6	-1.8	6.5	0.6	-3.7
SMILES	PfHsp40 yeast	PrPC surface inh	VHR inh abs	Sa RN4220 lethal	Sa ugtP lethal	PrPC TRFRET cf	LD9 cytotox
CCCNC(=O)C=Cc1ccc(S(=O)(=O)Nc2ccccc2OC)cc1	nt	nt	nt	3.9	-1.5	nt	nt
Nc1ccc(S(=O)(=O)c2ccccc2)nc1	0.2	9.1	16.1	4.9	-2.5	nt	nt
CCOc1ccc(NC(=O)Nc2cccn(Cc3ccccc3)c2=O)cc1	0.8	29.8*	6.9	1.3	1.0	15.4	-7.4
COc1ccc(C(=O)N2CC3(CC(c4cccc([N+](=O)[O-])c4)=NO3)CC2C(=O)NCC(N)=O)cc1 (stereo not given)	nt	nt	nt	3.4	-0.6	nt	nt
O=C1NC(=O)C(=Cc2ccco2)N1	nt	nt	nt	5.4	4.8	nt	nt
O=C(CCSc1ccc(Cl)cc1)N1CCN(c2ccc(O)cc2)CC1	17.5	38.3*	13.3	nt	nt	28.3*	1.0
CC(=O)c1ccc(NC(=O)Nc2ccc(Cl)cc2)cc1	1.1	28.3*	6.3	-5.8	-27.8	24.0	1.0
COc1cccc(N2CCN(c3ncnc4c3[nH]c3ccccc34)CC2C)c1 (stereo not given)	nt	54.6*	35.2	nt	nt	75.5*	90.0*
CCC(=O)c1cn(C(=CC(=O)OC(C)(C)C)CCC(OC)OC)cc1CC	nt	nt	nt	4.1	2.3	nt	nt
CCOC1OC(C(=O)Nc2ccccc2)=CC(c2csc3ccccc23)C1CCCO (stereo not given)	nt	nt	nt	0.2	20.8	nt	nt
CCC(=O)N1CCN(c2cc3c(cc2F)c(=O)c(C(=O)O)cn3CC)CC1	-1.3	2.4	nt	44.0	47.3	nt	nt
O=C(NC1CCCC1)C(c1ccncc1)N(C(=O)Cc1cccs1)c1ccc(F)cc1 (stereo not given)	-1.4	2.0	14.4	2.6	3.8	nt	nt
CN1CCCC1CCNC(=O)c1c(-c2ccsc2)sc2ccccc12 (stereo not given)	nt	nt	nt	1.6	-0.6	nt	nt
N/C(=N\OC(=O)COc1ccc2ccccc2c1Br)c1ccccn1	0.4	58.9*	20.8	-0.7	-7.9	83.8*	-1.5
Cc1cc(O)c(NC(=O)c2cc([N+](=O)[O-])ccc2Cl)cc1C	-1.5	-18.8	-9.6	7.3	7.4	nt	nt
COc1ccc(NCC(=O)Nc2cc(S(=O)(=O)N3CCOCC3)ccc2N2CCOCC2)c(OC)c1	-0.4	24.8*	-2.7	1.5	0.2	-0.1	-0.4
O=C(Nc1ccn(Cc2ccccc2F)n1)c1ccc(COc2ccccc2Cl)cc1	0.4	41.6*	32.9	-4.5	-13.3	30.9*	0.6
CC(=O)CSc1ncnc2sc3c(c12)CCCC3	3.0	29.9*	13.9	11.0	12.6	20.5	-9.9
Cc1ccccc1OCC(=O)Nc1ccc(Cc2ccncc2)cc1	1.1	24.9*	1.2	-3.9	-2.7	8.7	-1.7
Cc1csc(NC(=O)CSc2sc3c(O)cc(=O)[nH]c3c2C#N)n1	1.9	25.6*	23.1	9.7	2.0	4.2	1.7
Cc1ccsc1C=C(C(=O)c1ccc(OC(C)C)cc1)c1nc2ccccc2o1	nt	nt	nt	5.1	10.0	nt	nt
Nc1ncnc2c(C3OC(CO)C(O)C3O)c[nH]c12 (stereo not given)	-1.2	56.7*	nt	nt	nt	61.3*	91.2*
CO[C@@]1(NC(=O)CSCC#N)C(=O)N2C(C(=O)O)=C(CSc3nnnn3C)CSC21 (stereo not given in full)	nt	nt	nt	2.8	6.3	nt	nt
